# From PubChem BioAssay (NCI)
# About 83,000 compounds went through this panel and 20% of them were active in at least one assay; those are over-represented in the sample as a whole.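 Growth was measured after 48 h exposure to one concentration of compound in 96-well plates. Values under 10 count as active.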 Calls of active or inactive are those of the source.
# Test system: HOP-92 NSCLC
# Assay: NCI-60 one-dose screen, 48 h (100 = growth as untreated, 0 = no growth, -100 = all killed)
# Conditions: 10 µM unless noted
row,Compound,growth
1,CN(Cc1ccccc1)c1nc(Cl)c(C2CC(c3ccc(F)cc3)=NN2C=O)s1 (stereo not given),89.5% (inactive)
2,CCOC(=O)c1ccc(Nc2ncnc3c2cnn3-c2cccc(F)c2)cc1,90.6% (inactive)
3,Cc1ccc2nc3ccccc3c(NCc3ccc(Cl)cc3)c2c1,-4.63% (active)
4,O=S(=O)(Nc1cc(Sc2cccc3cccnc23)c(O)c2ccccc12)c1ccc(F)cc1,4.76% (active)
5,CCCCC1COc2cccc3c2N1C=C/C3=C\C(=O)N(C)c1cccc(Cl)c1 (stereo not given),92% (inactive)
6,Cc1ccc(-c2nc3nc(-c4ccc(Cl)cc4)nc(N4CCCNCC4)c3o2)cc1,83.6% (inactive)
7,COc1cc(NS(=O)(=O)C(C)C)cc(-c2cc(-c3ccc(N4CCNCC4)cc3)cnc2N)c1,61.8% (inactive)
8,COCCn1cc(-c2csc(-c3cn(C)c4ccc(F)cc34)n2)c2cccnc21,64.7% (inactive)
9,COc1ccc(NC(=O)Nc2ccccc2CNc2nc(Nc3ccc(OCCN4CCCC4)cc3)ncc2Cl)cc1,4.83% (active)
10,COc1cc(CNC(=O)CCCC/C=C/C(C)C)ccc1O,84.4% (inactive)
11,CC(Sc1ccccc1)C(=O)O (stereo not given),97% (inactive)
12,Cc1ccc(-c2nc3nc(-c4ccccc4)nc(N4CCCNCC4)c3o2)cc1,-33.5% (active)
13,CCCCn1c(C(=O)c2c[nH]c3ccccc23)n[nH]c1=S,89.4% (inactive)
14,O=C1C(=C(O)c2ccccc2)C(=O)c2ccccc21,88% (inactive)
15,COc1ccc(-c2c[nH]c(C(=O)O)c2-c2cc(OC)c(OC)c(OC)c2)cc1,32.2% (inactive)
